Molecules are shown by their SMILES. Among all 2,400 compounds or so, about 360 (15%) were called active.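 Rule for the calls: active = viability falls under 70% at one or more tested concentrations, taken as toxicity; inactive = viability stays over 70% at every dose.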 The list is a sample of the results. Entries with a potency or affinity are not part of this list.

The test can be described thus: viability loss in HeLa cells – cytotoxicity control for MgcRacGAP inhibitor project, dose response (AID 624300). Conditions: CellTiter-Glo luminescence, 24 h; series mostly up to 100 µM. On the technique in general: Cellular ATP, detected with luciferase, serves as a proxy for viable cell number.
For `COc1cc(C2NC(=O)C(C#N)=C(S)N2c2ccc(C)cc2)ccc1OC(C)C` (stereo not drawn), the compound was called inactive.
As to `Nc1ccc2ccc(O)cc2c1`, the call was inactive.
On to `CCOc1cc(/C=C(\C#N)C(=O)NCC2CCCO2)ccc1O` (stereo not drawn), for which the outcome was inactive.
Take `CCOc1cc(/C=C(\C#N)C(=O)NCc2cccnc2)ccc1O`: the compound was classed as inactive.
The same measure for `O=C(CCC1CCCC1)N1CCN(C2CCCC2)CC1`: “inactive”; for `CC(C)(C)c1cc(C(=O)N/N=C/c2ccc(O)cc2)n(-c2ccccc2)n1`: “inactive”; for `Cc1cccc2sc(NNC(=O)c3cc(=O)c4ccccc4o3)nc12`: “inactive”.
Regarding `COc1ccc(NC(=S)NCC2CCN(c3ccc(OC)cc3)C2)cc1` (stereo not drawn), the compound was called inactive.
In the case of `C=CCc1cc(Cl)ccc1OCCn1ccnc1`, the call was inactive.
As to `CCOc1cc(/C=N/NC(=O)CN2CCCCC2)ccc1O`, the result was inactive.
For the compound `O=C1CSC(=Nc2ccc(O)cc2)N1c1ccc(O)cc1`, the result was inactive.
For the compound `COc1ccc(NC2CCCN(C(=O)c3cc(C)nc4cc(F)ccc34)C2)cc1` (stereo not drawn), the compound was classed as inactive.
The value for `CN(C)c1ccc(N=c2sc3ccccc3n2C)cc1` was “inactive”.
For `O=C(N/N=C/c1ccc(O)cc1)c1cc[n+](Cc2ccccc2)cc1`, the call was inactive.
As to `O=C(N/N=C/c1ccc(N2CCOCC2)s1)c1ccc(O)cc1`, the result was inactive.
`Cc1c(N=Nc2ccc(N(C)C)cc2)c(=O)n(-c2ccccc2)n1C`: the outcome was inactive.
Take `CCc1nnc(NC(=O)CSCc2cc(=O)n3ccsc3n2)s1`: the compound was called inactive.
On to `COc1ccc([C@H]2CN(c3ccc(OC)cc3)C(=O)[C@@H]2CC(=O)Nc2ccccc2)cc1`, for which the compound was classed as inactive.
Turning to `COc1cc(/C=N/NC(=O)C2(O)c3ccccc3-c3ccccc32)ccc1O`, the compound was called inactive.
Consider `O=C1C=CC(=O)N1c1ccc(Nc2ccccc2)cc1`, for which the outcome was inactive.
The same measure for `O=C(O)C1CCN(Cc2cnn(-c3ccccc3)c2-n2cccc2)CC1`: “inactive”; for `COc1cc(/C=N/NC(=O)c2ccc3c(c2)OCO3)ccc1O`: “inactive”.
Regarding `COc1ccc(CCNCCN2CCOCC2)cc1`, the call was inactive.
The same measure for `Oc1ccc(/C=N/NC(=S)Nc2cccnc2)c(O)c1`: “inactive”.
Consider `CN=c1scc(C)n1/N=C/c1ccc(O)cc1O`, for which the call was inactive.
Turning to `CN=c1scc(-c2ccc(F)cc2)n1/N=C/c1ccc(O)c(O)c1`, the result was inactive.
Regarding `CN=c1scc(-c2ccco2)n1/N=C/c1ccc(O)c(O)c1`, the compound was classed as inactive.
As for `COC(=O)c1[nH]c2ccccc2c1NC(=O)Oc1ccccc1`, the call was inactive.
On to `Nc1ccc(N2CCOCC2)c(Cl)c1`, for which the compound was called inactive.
As to `CC(=Nc1ccc(O)cc1)c1sc2ccccc2c1O`, the compound was classed as inactive.
Consider `Oc1ccc(N=Cc2cc(Br)c(N3CCOCC3)o2)cc1`, for which the compound was called inactive.
`COc1ccccc1Nc1n[nH]c(=S)s1`: the outcome was inactive.
`O=C(Cn1c(C(=O)NCc2ccco2)cc2sccc21)c1ccccc1`: the outcome was inactive.
For the compound `COc1ccc(C=NNC(=O)c2cc(C)oc2C)cc1O`, the compound was classed as inactive.
For `Cc1nonc1C(=O)N/N=C/c1ccc(O)c(O)c1`, the outcome was inactive.
For the compound `Cc1c(C(=O)N/N=C/c2ccc(O)cc2)sc(=S)n1C`, the result was inactive.
In the case of `Oc1cc(O)c2c(c1)O[C@H](c1ccc(O)c(O)c1)[C@H](O)C2`, the compound was called inactive.
Take `CCOC(=O)c1c(OCC)[nH]c2c1cc(O)c1ccccc12`: the compound was called inactive.
Consider `c1coc(CSSCc2ccco2)c1`, for which the compound was called inactive.
`COc1cc(/C=N/n2nnnc2N)ccc1O`: the call was inactive.
For `Cc1cc(C)cc(NC(=O)C(NCCN2CCOCC2)c2ccccc2)c1` (stereo not drawn), the result was inactive.
For `CN=c1scc(C)n1/N=C/c1cc(Br)c(O)c(OC)c1`, the outcome was inactive.
Regarding `O=c1oc2cc(O)ccc2c2oc3cc(O)ccc3c12`, the call was inactive.
The same measure for `Cc1cc(O)ccc1N/C=C1\CCCC1=O`: “inactive”; for `CN(C)/C=C/c1oc2ccc(O)cc2c1[N+](=O)[O-]`: “inactive”.
Consider `CC(C)COc1ccc(N)cc1OCC(C)C`, for which the call was inactive.
With `Nc1cc2c([N+](=O)[O-])cccc2o1`, the outcome was inactive.
The value for `COc1cc(Sc2ccc(C)cc2)c(OC)cc1N` was “inactive”; that for `COc1ccc(NCCC(O)c2ccc(Cl)cc2)cc1` (stereo not drawn) was “inactive”; that for `COc1ccc(NC2CCCN(C(=O)COc3ccc(C(C)=O)cc3)C2)cc1` (stereo not drawn) was “inactive”.
For the compound `S=c1[nH]nc(-c2ccncc2)n1/N=C/c1ccccc1`, the compound was called inactive.
With `COc1ccc(N2CCN(C(=O)c3ccc(Br)o3)CC2)cc1`, the outcome was inactive.
The same measure for `O=[N+]([O-])c1ccc(C2CC(c3ccccc3)=Nc3ccccc3S2)cc1` (stereo not drawn): “inactive”; for `CCOC1=C/C(=C/c2c(N)n3nc(S(=O)(=O)CC)sc3nc2=O)C=CC1=O`: “inactive”.
For the compound `COc1ccc(OC(=O)c2cc(S(=O)(=O)N3CCCC3)ccc2Cl)cc1`, the outcome was inactive.
For `O=C(Cn1c(C(=O)NCC2CCCO2)cc2sccc21)c1ccccc1` (stereo not drawn), the outcome was inactive.
Take `CCOc1cc(/C=N\NC(=O)CC(=O)NCCc2ccccc2)ccc1O`: the result was inactive.
Regarding `CS(=O)(=O)c1ccc2c(c1)sc1nc(=O)c(/C=C3/C=CC(=O)C(O)=C3)c(N)n12`, the call was inactive.
As for `COc1ccc(NCC(O)COc2ccc(C(C)(C)C)cc2)cc1` (stereo not drawn), the compound was classed as inactive.
Consider `C#CCOc1ccccc1CNC1CCN(Cc2ccccc2)CC1`, for which the compound was classed as inactive.
With `O=C(NCCNCC(O)COc1ccc(O)cc1)N1CCOCC1` (stereo not drawn), the outcome was inactive.
For the compound `CCCCN(C)C(=O)C1CCN(Cc2ccc(OCc3ccccc3)cc2)CC1`, the compound was called inactive.
For `O=C(Cc1coc2cc(O)ccc12)NNC(=O)c1ccc(Br)s1`, the outcome was inactive.
For the compound `CCc1ccc(CNc2ccc(N3CCN(C(C)=O)CC3)cc2)cc1`, the compound was classed as inactive.
The value for `COc1cc(N=Nc2ccc(C)cc2S(N)(=O)=O)c(C)cc1N` was “inactive”; that for `COc1cc(/C=N/NC(=O)CCNC(=O)c2ccccc2Cl)ccc1O` was “inactive”.
The value for `COc1cc(/C=C/C(=O)OCC(=O)Nc2ccc3c(c2)OCCO3)ccc1O` was “inactive”; that for `CN(c1ccc(O)cc1)c1nc(-c2cccnc2)cs1` was “inactive”; that for `Oc1ccc(-c2csc(NCc3ccco3)n2)cc1` was “inactive”.
In the case of `COc1ccc(N)cc1NC(=O)CN1CCOCC1`, the result was inactive.
Regarding `CC/C(=N\O)c1ccc(O)c(OC)c1`, the result was inactive.
Take `CC(C(=O)N(C)Cc1ccccc1)N1CCN(C/C=C/c2ccccc2)CC1` (stereo not drawn): the result was inactive.
Regarding `COc1ccc(N2CCN(C(=O)CCCn3c(=O)c4cccn4c4cccnc43)CC2)cc1`, the outcome was inactive.
Regarding `COc1cccc(CN2CCN(Cc3cc(OC)c(OC)c(OC)c3)CC2)c1OC`, the call was inactive.
As to `Oc1ccc(/C=N/Nc2nccnc2Cl)c(O)c1`, the result was inactive.
Turning to `Nc1c(Cl)ncnc1N/N=C/c1ccc(O)cc1`, the compound was called inactive.
As for `CCOc1cc(/C=N/Nc2ncnc(Cl)c2N)ccc1O`, the outcome was inactive.
As for `COc1cc(/C(C)=N/NC(=O)C(O)(c2ccccc2)c2ccccc2)ccc1O`, the result was inactive.
On to `Cc1nc(C/C(=N\N)c2ccc(O)cc2O)cs1`, for which the outcome was inactive.
Consider `O=C1CC(SC(=S)C2CCCC2=O)C(=O)N1` (stereo not drawn), for which the compound was classed as inactive.
For `Cc1ccc(SCCN2CCN(Cc3ccccc3)CC2)cc1`, the result was inactive.
Regarding `CC(CN1CCN(Cc2ccccc2)CC1)c1ccccc1` (stereo not drawn), the outcome was inactive.
With `CC(=O)c1c(Nc2ccc3c(c2)OCCO3)oc(C)cc1=O`, the outcome was inactive.
The value for `CC(=O)N1CCN(c2ccc(N)cc2)CC1` was “inactive”; that for `Oc1ccc(/C=N/n2cc(-c3ccccc3)[nH]c2=S)cc1` was “inactive”; that for `Nc1ccc(C(=O)N/N=C/c2ccc(N3CCOCC3)s2)cc1` was “inactive”.
The same measure for `CN(c1ccccc1)c1ccc(/C=N/N2CCOCC2)cc1`: “inactive”; for `Oc1ccc(-c2csc(Nc3ncccn3)n2)cc1`: “inactive”.
Take `Oc1ccc(-c2csc(Nc3cccnc3)n2)cc1`: the result was inactive.
For the compound `C#CCOCCOCCOCCNc1nc(N2CCN(C(=O)[C@H](CCCCN)n3cc([C@@H](N)C(C)CC)nn3)CC2)nc(N2CCN(C(=O)[C@H](CCCCN)n3cc([C@@H](N)CC(C)C)nn3)CC2)n1` (stereo partly drawn), the call was inactive.
`Cc1ccc(N2CC(C(=O)Nc3ccc(N(C)C)cc3)CC2=O)cc1C` (stereo not drawn): the compound was called inactive.
The value for `O=C(O)c1ccc(S(=O)(=O)c2ccc3c(c2)C(=O)N(NC(=O)c2cccnc2)C3=O)cc1` was “inactive”; that for `Cc1cc(=O)oc2c(O)c(O)ccc12` was “inactive”; that for `O=C(O)c1cccc2cccc(-c3c4ccc(=O)c(O)c-4oc4c(O)c(O)ccc34)c12` was “inactive”.
In the case of `CC(C(=O)NCC(=O)Nc1ccc(F)c(F)c1F)N1CCN(c2ccc(O)cc2)CC1` (stereo not drawn), the compound was called inactive.
The same measure for `Cc1cc(C(=O)c2cnc(/N=C/N(C)C)s2)cc(C)c1O`: “inactive”.
On to `COc1cc(/C=N/NC(=O)C(=O)N2CCCC2)ccc1O`, for which the result was inactive.
For the compound `Oc1ccc(Br)cc1C=Nc1ccc2[nH]ncc2c1`, the outcome was inactive.
`Oc1ccccc1/C=N/n1c(-c2ccccc2)n[nH]c1=S`: the outcome was inactive.
Consider `O=[N+]([O-])c1cccc(/C=N/n2c(-c3cccnc3)n[nH]c2=S)c1`, for which the compound was called inactive.
In the case of `CCN(c1ccccc1)S(=O)(=O)c1ccc(OC)c(NC(=O)CNCCc2ccccc2)c1`, the compound was classed as inactive.
The value for `CCOC(=O)CCNC(C)C1COc2ccccc2O1` (stereo not drawn) was “inactive”; that for `O=C(COC(=O)c1c2c(nc3ccccc13)/C(=C/c1ccco1)CC2)NC1CCCC1` was “inactive”; that for `CC(C)c1ccc(NC(=O)CNCC(c2ccccc2)N(C)C)cc1` (stereo not drawn) was “inactive”.
Consider `COC(C(=O)N/N=C(\C)CC(=O)Nc1ccc(N(C)C)cc1)c1ccccc1` (stereo not drawn), for which the result was inactive.
For `COc1cc(N=Nc2c(C)n(C)n(-c3ccccc3)c2=O)ccc1N`, the call was inactive.
With `Oc1ccc(/C=N/N=C/c2ccc(O)cc2)cc1`, the compound was called inactive.
Consider `COc1cccc(OC)c1OCCCCN1CCCC1`, for which the outcome was inactive.
The value for `Cc1cccn2c(NCc3ccc4c(c3)OCO4)c(-c3ccc(O)cc3)nc12` was “inactive”; that for `C/C(CC(=O)Nc1ccc(N(C)C)cc1)=N\NC(=O)c1ccc([N+](=O)[O-])cc1Cl` was “inactive”; that for `Cc1cc(/C=C(\C#N)C(=O)N2CCCCC2)cc(C)c1O` was “inactive”.
Take `COc1ccc(N2C(=O)CC(Nc3ccc(N4CCOCC4)cc3)C2=O)c(OC)c1` (stereo not drawn): the compound was classed as inactive.
The value for `CN1C=CC(=CC=C2C=CC(=O)C=C2)C=C1` was “inactive”; that for `COc1cc(/C=C/C(=O)OC(C)C(=O)Nc2c(C)n(C)n(-c3ccccc3)c2=O)ccc1O` (stereo not drawn) was “inactive”; that for `COc1cc(/C=N/NC(=O)c2nnn(-c3nonc3N)c2C(C)C)ccc1O` was “inactive”.
For the compound `CCN1CCN(CCOc2ccc(Br)cc2C)CC1`, the compound was classed as inactive.
The value for `COc1ccccc1-c1cn[nH]c1-c1ccc(O)cc1O` was “inactive”; that for `COc1ccc(-c2cn[nH]c2-c2ccc(O)cc2O)cc1` was “inactive”.

The record behind these values is PubChem BioAssay AID624300 (Southern Research Specialized Biocontainment Screening …, 2012).
